These results are taken from PubChem BioAssay (EPA / NIEHS).

The test is described as follows: CCTE_Deisenroth_DEVTOX-GLR_Pluri_CellCount: Viability Assessment in CCTE's DevTox GLR-Pluri Assay Evaluation of Total Cell Counts, Deisenroth Lab (AID 2284430). How it is done:
CCTE_Deisenroth_DEVTOX-GLR_Pluri assay is a cell-based, multiplex-readout assay that uses RUES2-GLR, a human pluripotent cell line, with measurements taken at 48 hours after chemical dosing in a 384-well microplateCCTE_Deisenroth_DEVTOX-GLR_Pluri_CellCount is 1 of 4 assay components calculated from the CCTE_Deisenroth_DEVTOX-GLR_Pluri assay and it measures cell count. Using fluorescent nuclei staining, gain-of-signal activity can be used to understand changes in cell viability with fluorescent microscopy. It is designed to make measurements of nuclei counts as a surrogate for cell number, as detected with optical fluorescence microscopy by Perkin Elmer Harmony nuclei detection algorithm. To generalize the intended target to other relatable targets, this assay component is annotated to the cell cycle intended target family, where the subfamily is cytotoxicity.Data from the assay component CCTE_Deisenroth_DEVTOX-GLR_Pluri_CellCount was analyzed as 1 assay endpoint. The endpoint the percent change in the cell count relative to the 0.2% DMSO control in the CCTE_Deisenroth_DEVTOX-GLR_Pluri assay. Furthermore, this assay endpoint can be referred to as a primary readout, because this assay has produced multiple assay endpoints where this one serves as a measure of cytotoxicity.
All assay protocols are aligned to the DevTox GLR-Endo assay workflow. […]

Calls of active or inactive are those of the source. The calls were made as follows: active = hit-call score of the fitted dose curve at least 0.9, where 1 is the maximum; inactive = score below 0.9.

Take `C[C@@H]1C[C@H]2[C@@H]3CCC4=CC(=O)C=C[C@]4(C)[C@@]3(F)[C@@H](O)C[C@]2(C)[C@@]1(O)C(=O)COP(=O)(O)O`: the molecule was classed as inactive.
The same measure for `CC(O)CO` (configuration not stated): “inactive”.
